The record followed here is PubChem BioAssay (NCI).

Compounds without any hit were thinned out: in the full panel of roughly 83,000, 20% have a hit.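 Activity criterion: percent growth below 10, measured after cells in 96-well plates were exposed to a single compound concentration for 48 hours.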 Values without a mark were called inactive. Active and inactive are the calls of the source.

Among the test systems are SR leukemia; RPMI-8226 leukemia; OVCAR-8 ovarian; OVCAR-5 ovarian; OVCAR-4 ovarian; SK-OV-3 ovarian; IGROV1 ovarian; OVCAR-3 ovarian; HS 578T breast; NCI/ADR-RES ovarian; T-47D breast; BT-549 breast; MDA-MB-435 melanoma; SW-620 colon; MCF7 breast; HCT-116 colon; HCC-2998 colon; KM12 colon.
Common to all, as to experiment: NCI-60 one-dose screen, 48 h (100 = growth as untreated, 0 = no growth, -100 = all killed)
What all share (settings): 10 µM unless noted

In the case of `NC(N)=Nc1ccc(Oc2cccc(NC(N)=Nc3ccc(Cl)c(C(F)(F)F)c3)c2)cn1`, the growth was -16.4% (active) in the experiment on SR leukemia; 27.9% in the experiment with RPMI-8226 leukemia; 53.5% with OVCAR-8 ovarian; 41.8% with OVCAR-5 ovarian; 52.7% with OVCAR-4 ovarian; 48.3% with SK-OV-3 ovarian. The growth in the experiment with IGROV1 ovarian is -19.7% (active); with OVCAR-3 ovarian, 3.55% (active); with HS 578T breast, 33.2%; in the experiment with NCI/ADR-RES ovarian it was 95.4%; in the experiment with T-47D breast, 32.9%; with BT-549 breast, 60.4%. The growth with MDA-MB-435 melanoma is 46.4%; in the experiment with SW-620 colon it was 38.5%; in the experiment with MCF7 breast, 20.2%; with HCT-116 colon, 15.8%; in the experiment with HCC-2998 colon it was 62.6%; in the experiment on KM12 colon, 24.7%.

As to `CC(C)(C)n1cc(-c2ccnc(NCCCNS(=O)(=O)c3cccc(F)c3)n2)c(-c2ccc(Cl)c(O)c2)n1`, the growth is 94.1% in the experiment with SR leukemia; 76% in the experiment on RPMI-8226 leukemia; 118% with OVCAR-8 ovarian; 109% in the experiment on OVCAR-5 ovarian; 101% in the experiment on OVCAR-4 ovarian; 105% in the experiment on SK-OV-3 ovarian. Further, the growth is 103% with IGROV1 ovarian; 109% with OVCAR-3 ovarian; 101% in the experiment on HS 578T breast; 101% with NCI/ADR-RES ovarian; 75.1% in the experiment on T-47D breast; 95.6% in the experiment on BT-549 breast. Also, the growth with MDA-MB-435 melanoma is 101%; with SW-620 colon, 116%; in the experiment with MCF7 breast, 97.9%; in the experiment with HCT-116 colon it was 88.6%; in the experiment with HCC-2998 colon, 114%; in the experiment on KM12 colon, 92.9%.

Turning to `NC(N)=Nc1ccc(Oc2cccc(Nc3ccc(Cl)cc3)c2)cn1`, the growth is -57.8% (active) in the experiment on SR leukemia; -41.8% (active) in the experiment with RPMI-8226 leukemia; 29.4% with OVCAR-8 ovarian; 48.3% in the experiment on OVCAR-5 ovarian; 20.2% in the experiment with OVCAR-4 ovarian; 53.2% with SK-OV-3 ovarian. Also, the growth with IGROV1 ovarian was 14.4%; in the experiment with OVCAR-3 ovarian, -14.3% (active); in the experiment on HS 578T breast, 34.1%; in the experiment with NCI/ADR-RES ovarian, 56.5%; in the experiment on T-47D breast it was 26.1%; with BT-549 breast, 65.7%. Moreover, the growth is 14.3% in the experiment on MDA-MB-435 melanoma; -71.8% (active) in the experiment with SW-620 colon; -76.7% (active) in the experiment on MCF7 breast; -73.4% (active) in the experiment with HCT-116 colon; -89.1% (active) in the experiment with HCC-2998 colon; -92.6% (active) in the experiment with KM12 colon.

In the case of `O=C(NNc1nc2cc(F)ccc2n2c(CN3CC4CNCC4C3)ccc12)c1cnccn1` (centres undefined), the growth with SR leukemia was 12.9%; in the experiment on RPMI-8226 leukemia, 46.7%; in the experiment with OVCAR-8 ovarian, 14.3%; in the experiment on OVCAR-5 ovarian, 43.1%; in the experiment on OVCAR-4 ovarian, 23.8%; with SK-OV-3 ovarian, 23.4%. The growth in the experiment with IGROV1 ovarian was 24.2%; with OVCAR-3 ovarian, 36.9%; in the experiment with HS 578T breast, 72.5%; in the experiment with NCI/ADR-RES ovarian it was 84.8%; with T-47D breast it was 37.8%; in the experiment with BT-549 breast, 35.3%. Moreover, the growth with MDA-MB-435 melanoma was 26.1%; in the experiment on SW-620 colon it was 23%; with MCF7 breast, 12.2%; in the experiment on HCT-116 colon, 16.4%; in the experiment with HCC-2998 colon, 32.1%; in the experiment on KM12 colon, 16.8%.

`CCN(CC)c1ccc(NC2=C(Cl)C(=O)c3nc(C)ccc3C2=O)cc1`: the growth with SR leukemia was 7.24% (active); with RPMI-8226 leukemia it was 2.6% (active); in the experiment on OVCAR-8 ovarian, -12.2% (active); in the experiment on OVCAR-5 ovarian, 108%; with OVCAR-4 ovarian, -97% (active); in the experiment with SK-OV-3 ovarian, 112%. The growth is -52.2% (active) in the experiment on IGROV1 ovarian; -29.6% (active) with OVCAR-3 ovarian; 65.4% in the experiment on HS 578T breast; 51.2% with NCI/ADR-RES ovarian; -36% (active) in the experiment with T-47D breast; 132% in the experiment with BT-549 breast. Moreover, the growth was -76% (active) in the experiment on MDA-MB-435 melanoma; -29.3% (active) with SW-620 colon; -38.5% (active) in the experiment on MCF7 breast; -63.8% (active) in the experiment on HCT-116 colon; 9.75% (active) with HCC-2998 colon; 101% with KM12 colon.

Regarding `CCC(CC)N1C(=O)/C(=c2\sc3n(c2=O)NC2C(N=3)N(CC)C(=O)N2CC)c2ccccc21` (centres undefined), the growth was 54.5% with SR leukemia; 64.7% in the experiment on RPMI-8226 leukemia; 81.6% with OVCAR-8 ovarian; 57.3% in the experiment with OVCAR-5 ovarian; 63.6% in the experiment on OVCAR-4 ovarian; 95.7% in the experiment on SK-OV-3 ovarian. In addition, the growth in the experiment on IGROV1 ovarian was 44.7%; in the experiment on OVCAR-3 ovarian it was 31.5%; in the experiment with HS 578T breast, 73.1%; with NCI/ADR-RES ovarian, 26.3%; with T-47D breast, 86.1%; with BT-549 breast it was 102%. In addition, the growth with MDA-MB-435 melanoma was 9.51% (active); in the experiment with SW-620 colon it was 48.2%; in the experiment on MCF7 breast, 35.8%; with HCT-116 colon, 27.9%; in the experiment on HCC-2998 colon it was 65.9%; in the experiment with KM12 colon it was 11.2%.

For the molecule `CCCCNNC(=O)c1ccc(-c2cccc(F)c2F)cc1`, the growth with SR leukemia was 25.2%; in the experiment with RPMI-8226 leukemia, 5.02% (active); in the experiment on OVCAR-8 ovarian it was 20.8%; in the experiment with OVCAR-5 ovarian it was 24.9%; in the experiment on OVCAR-4 ovarian it was 41.5%; in the experiment on SK-OV-3 ovarian, 47.2%. The growth is 31.3% in the experiment on IGROV1 ovarian; 44.6% in the experiment on OVCAR-3 ovarian; 41.2% with HS 578T breast; 13.4% in the experiment on NCI/ADR-RES ovarian; 3.16% (active) in the experiment with T-47D breast; 58.6% with BT-549 breast. In addition, the growth is 25.4% in the experiment with MDA-MB-435 melanoma; 20.7% in the experiment with SW-620 colon; 15.9% with MCF7 breast; 13.9% in the experiment on HCT-116 colon; 37.9% in the experiment on HCC-2998 colon; 44.6% in the experiment with KM12 colon.

Regarding `Cc1cc(C(NC(=O)CCCCCNc2cccc3c2C(=O)N(C2CCC(=O)NC2=O)C3=O)c2ccc3c(c2)OC(F)(F)O3)c(O)c2ncccc12` (centres undefined), the growth with SR leukemia is 26.2%; with RPMI-8226 leukemia, 34.7%; in the experiment with OVCAR-8 ovarian, 38.6%; with OVCAR-5 ovarian it was 73.2%; in the experiment with OVCAR-4 ovarian, 73.1%; in the experiment with SK-OV-3 ovarian, 109%. Moreover, the growth in the experiment on IGROV1 ovarian is 37.5%; with OVCAR-3 ovarian, 38.3%; in the experiment with HS 578T breast, 37.7%; in the experiment on NCI/ADR-RES ovarian, 104%; with T-47D breast, 67.6%; in the experiment with BT-549 breast it was 36.6%. Also, the growth in the experiment on MDA-MB-435 melanoma was 27.8%; in the experiment with SW-620 colon, 40.2%; in the experiment on MCF7 breast, 29.5%; with HCT-116 colon it was 27.8%; in the experiment on HCC-2998 colon it was 79.2%; with KM12 colon, 39.9%.
